Test results reported in PubChem BioAssay (EPA / NIEHS).
Inconclusive results are not listed. Activity calls are given as the source filed them. The calls were made as follows, unless noted: active = hit-call score of the fitted dose curve at least 0.9, where 1 is the maximum; inactive = score below 0.9.

How the values were obtained:
[1] = read-out: Monokine induced gamma interferon (MIG), CXCL9 (gene 4283); assay: BSK_SAg_MIG: BioMAP Diversity Plus: SAg Assay for Monokine induced gamma interferon (MIG) Biomarker Activity (AID 2283092); details: primary human HUVEC with PBMC; actives raise or lower the signal
How it was run: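 Values reflect bidirectional fitting of ELISA-measured MIG against DMSO vehicle, taken 24 h after dosing of a co-culture of human umbilical vein endothelial cells and peripheral blood mononuclear cells.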

[2] = BSK_SAg_PBMCCytotoxicity: PBMC Cytotoxicity Assessment in the BioMAP Diversity Plus: SAg Assay (AID 2283093); details: primary human HUVEC with PBMC;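 also: PBMC viability measured as Alamar Blue reduction fluorescence at 546/580 nm; fitted both ways against DMSO so a hit may be loss or gain of signal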;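 as to AC50: PBMC superantigen activated with SEB plus TSST-1 one hour after compound addition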
How it was run: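 Compound added to 75,000 PBMC/well for 1 h; SEB and TSST-1 then added at 20 ng/mL final each; 90 h incubation; Alamar Blue 6 h; read 546/580 nm ex/em. Activity fitted bidirectionally relative to DMSO baseline.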

[3] = read-out: Interleukin-8 (IL8), CXCL8 (gene 3576); assay: BSK_SAg_IL8: BioMAP Diversity Plus: SAg Assay for Interleukin-8 (IL8) Biomarker Activity (AID 2283094); details: primary human HUVEC with PBMC; actives raise or lower the signal
How it was run: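 ELISA read-out of IL-8 in a primary human vascular co-culture (umbilical vein endothelium plus PBMC), taken 24 h after compound addition. Values derive from bidirectional fits against DMSO negative controls.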

[4] = BSK_SAg_Proliferation: Cell Proliferation Assessment in the BioMAP Diversity Plus: SAg Assay (AID 2283095); details: primary human HUVEC with PBMC;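 also: relative cell number as total protein by SRB absorbance in sub-confluent culture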
How it was run: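 Cells (endothelium plus PBMC, human primary) were dosed with chemical, cultured 96 h, fixed in 10% TCA and stained with 0.1% SRB. Absorbance at 560 nm gave relative protein, fitted bidirectionally relative to DMSO.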

[5] = BSK_SAg_SRB: Viability Assessment in the BioMAP Diversity Plus: SAg Assay (AID 2283096); details: primary human HUVEC with PBMC;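 also: cells read one day after compound addition; hits may be either gain or loss of signal compared with DMSO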
How it was run: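 Total protein by sulforhodamine B staining, 24 h after dosing, in HUVEC–PBMC co-culture; DMSO-referenced bidirectional fitting.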

[6] = target: human CYP19A1, CYP19A1 (gene 1588) (UniProt P11511); assay: NVS_ADME_hCYP19A1: NovaScreen (NVS) CYP450-related Enzyme Activity (ADME) Assay for human CYP19A1 (AID 2283098; active = hit-call score of the fitted dose curve at least 0.9, where 1 is the maximum;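 also: potency for inhibitors seen as loss of fluorescent enzyme signal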)
How it was run: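 Biochem, cell-free; recombinant enzyme + specific substrate; fluorescence intensity at 0.5 h post-dose; 10 uM duplicate primary, conc. series for actives; acetonitrile = negative control/baseline; positive and negative controls on every plate.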

[7] = target: human CYP1A2, CYP1A2 (gene 1544) (UniProt P05177); assay: NVS_ADME_hCYP1A2: NovaScreen (NVS) CYP450-related Enzyme Activity (ADME) Assay for human CYP1A2 (AID 2283102; active = hit-call score of the fitted dose curve at least 0.9, where 1 is the maximum)
How it was run: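 Compounds were tested at 10 uM in duplicate against recombinant CYP1A2 produced in insect cells. Enzyme activity was measured by fluorescence 0.5 h after dosing, with loss of signal versus acetonitrile control. Active compounds were re-tested in concentration series.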

human CYP19A1, CYP19A1 (gene 1588), sequence (P11511 whole entry, looked up): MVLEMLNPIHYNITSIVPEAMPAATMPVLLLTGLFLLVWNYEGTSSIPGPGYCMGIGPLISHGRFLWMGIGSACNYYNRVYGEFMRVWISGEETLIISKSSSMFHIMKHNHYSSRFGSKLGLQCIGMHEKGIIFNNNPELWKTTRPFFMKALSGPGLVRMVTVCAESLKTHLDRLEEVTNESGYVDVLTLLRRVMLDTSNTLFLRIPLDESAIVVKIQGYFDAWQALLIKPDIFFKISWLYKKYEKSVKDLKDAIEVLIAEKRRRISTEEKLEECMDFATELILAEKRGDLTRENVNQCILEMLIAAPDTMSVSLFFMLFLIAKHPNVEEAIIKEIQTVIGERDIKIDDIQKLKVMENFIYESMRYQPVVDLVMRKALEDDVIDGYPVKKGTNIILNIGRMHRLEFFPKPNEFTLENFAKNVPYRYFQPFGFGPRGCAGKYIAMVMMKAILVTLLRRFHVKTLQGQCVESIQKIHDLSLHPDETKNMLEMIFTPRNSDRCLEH
human CYP1A2, CYP1A2 (gene 1544), sequence (P05177 whole entry, looked up): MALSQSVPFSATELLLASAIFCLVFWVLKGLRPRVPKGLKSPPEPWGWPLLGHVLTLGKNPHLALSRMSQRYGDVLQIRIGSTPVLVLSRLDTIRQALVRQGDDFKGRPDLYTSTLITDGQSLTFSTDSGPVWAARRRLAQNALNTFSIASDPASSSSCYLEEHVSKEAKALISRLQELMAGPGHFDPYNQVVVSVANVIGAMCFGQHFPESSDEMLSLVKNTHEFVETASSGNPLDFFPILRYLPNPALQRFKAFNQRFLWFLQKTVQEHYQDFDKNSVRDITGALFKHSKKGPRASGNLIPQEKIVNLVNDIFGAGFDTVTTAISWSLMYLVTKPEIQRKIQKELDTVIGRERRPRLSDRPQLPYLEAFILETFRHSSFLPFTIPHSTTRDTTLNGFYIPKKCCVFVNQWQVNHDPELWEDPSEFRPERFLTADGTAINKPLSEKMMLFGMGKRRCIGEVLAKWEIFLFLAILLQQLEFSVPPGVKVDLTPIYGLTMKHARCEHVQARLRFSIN

For `Cc1cccc(OP(=O)(Oc2cccc(C)c2)Oc2cccc(C)c2)c1`, the outcome [1] was “inactive”, the outcome [2] was “inactive” and the outcome [3] was “inactive”. For the same compound, the outcome [4] was “inactive” and the outcome [5] was “inactive”.
In the case of `C#CCOC(=O)/C=C(C)/C=C/CC(C)CCCC(C)C` (configuration not stated), the outcome [1] is reported as “inactive”, the outcome [2] is reported as “inactive” and the outcome [3] is reported as “inactive”. For the same compound, the outcome [4] was “inactive” and the outcome [5] was “inactive”.
With `CC(C)=CC1C(C(=O)OCc2cccc(Oc3ccccc3)c2)C1(C)C` (configuration not stated) the outcome [1] was “inactive”, the outcome [2] was “inactive” and the outcome [3] was “inactive”. For the same compound, the AC50 [4] was 26.3 µM (active) and the AC50 [5] was 24.9 µM (active).
With `O=C(CCl)NCO` the outcome [1] was “inactive”, the outcome [2] was “inactive” and the outcome [3] was “inactive”. For the same compound, the outcome [4] was “inactive” and the outcome [5] was “inactive”.
With `CCOP(=O)(OCC)SCCSCC` the outcome [1] was “inactive”, the outcome [2] was “inactive” and the outcome [3] was “inactive”. The outcome [4] was “inactive” and the outcome [5] was “inactive”.
In the case of `O=C(O)C1(c2ccc3c(c2)OC[C@H](Cc2ccc(-c4ccccc4)cc2)[C@H]3O)CCCC1`, the outcome [1] is reported as “inactive”, the outcome [2] is reported as “inactive” and the AC50 [3] is reported as 24.6 µM (active). The AC50 [4] was 16.7 µM (active) and the AC50 [5] was 27.3 µM (active).
With `CCOP(=O)(OCC)OC(=CCl)c1ccc(Cl)cc1Cl` the outcome [1] was “inactive”, the outcome [2] was “inactive” and the outcome [3] was “inactive”. For the same compound, the outcome [4] was “inactive” and the outcome [5] was “inactive”.
For `Cc1cc(C(C)(C)c2ccc(O)c(C)c2)ccc1O`, the outcome [1] was “inactive”, the AC50 [2] was 15.7 µM (active) and the outcome [3] was “inactive”. For the same compound, the AC50 [4] was 18.2 µM (active) and the outcome [5] was “inactive”.
With `CC(C)N(C(=O)CCl)c1ccccc1` the AC50 [1] was 31.1 µM (active), the AC50 [2] was 16.7 µM (active) and the outcome [3] was “inactive”. The AC50 [4] was 3.59 µM (active) and the AC50 [5] was 33.8 µM (active).
With `CCOC(=O)CC(=O)CCl` the outcome [1] was “inactive”, the AC50 [2] was 9.62 µM (active) and the AC50 [3] was 9.73 µM (active). For the same compound, the AC50 [4] was 16.2 µM (active) and the outcome [5] was “inactive”.
In the case of `CCOP(=S)(OCC)OP(=S)(OCC)OCC`, the outcome [1] is reported as “inactive”, the AC50 [2] is reported as 25.3 µM (active) and the AC50 [3] is reported as 36 µM (active). For the same compound, the AC50 [4] was 20 µM (active) and the outcome [5] was “inactive”.
With `CCN(CC)C(=O)C(Cl)=C(C)OP(=O)(OC)OC` the outcome [1] was “inactive”, the outcome [2] was “inactive” and the outcome [3] was “inactive”. For the same compound, the outcome [4] was “inactive” and the outcome [5] was “inactive”.
For `CCOC(=O)CCN(SN(C)C(=O)Oc1cccc2c1OC(C)(C)C2)C(C)C`, the AC50 [1] was 35.4 µM (active), the AC50 [2] was 26 µM (active) and the outcome [3] was “inactive”. For the same compound, the AC50 [4] was 23.1 µM (active) and the outcome [5] was “inactive”.
With `O=C(O)COc1cc(Cl)c(Cl)cc1Cl` the outcome [1] was “inactive”, the outcome [2] was “inactive” and the outcome [3] was “inactive”. For the same compound, the outcome [4] was “inactive” and the outcome [5] was “inactive”.
With `O=[N+]([O-])c1cccc2ccccc12` the outcome [1] was “inactive”, the outcome [2] was “inactive” and the outcome [3] was “inactive”. For the same compound, the outcome [4] was “inactive” and the outcome [5] was “inactive”.
In the case of `O=C1c2ccccc2C(=O)C1C(=O)C(c1ccccc1)c1ccc(Cl)cc1` (configuration not stated), the AC50 [6] is reported as 5.08 µM (active).
For `Oc1cccc(-c2ccccc2)c1`, the outcome [1] was “inactive”, the AC50 [2] was 32.1 µM (active) and the outcome [3] was “inactive”. For the same compound, the AC50 [4] was 20 µM (active) and the AC50 [5] was 20 µM (active).
With `COC(=O)Nc1cccc(OC(=O)Nc2cccc(C)c2)c1` the outcome [7] was “inactive”.
For `CCCCN(CCCC)C(=S)[S-].CCCCN(CCCC)C(=S)[S-].[Ni+2]`, the outcome [1] was “inactive”, the outcome [2] was “inactive” and the outcome [3] was “inactive”. For the same compound, the outcome [4] was “inactive” and the outcome [5] was “inactive”.
With `N#Cc1cccnc1` the outcome [1] was “inactive”, the outcome [2] was “inactive” and the outcome [3] was “inactive”. The outcome [4] was “inactive” and the outcome [5] was “inactive”.
